Compounds with a hit are over-represented: about 18% of the library has one in this group of screens.
TDP1 cell noCPT: qHTS for Inhibitors of human tyrosyl-DNA phosphodiesterase 1 (TDP1): qHTS in cells in absence of CPT | DT40 Tdp1-/- hTDP1 cells, no CPT, ATP luminescence, 48 h | Potency, µM (doses to about 46.2 µM), inactives show top-dose activity change, negative = growth inhibition, usual class: inhibitors | 420,000 tested, 15% active | AID 686978, 2013; also: nearly all actives have a fitted effect of over 55% in size
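No-CPT arm: Tdp1-/-;hTDP1 DT40 cells (400/well) plus compounds, incubated ≥48 hr at 37 °C. Readout CellTiter-Glo luminescence.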
TDP1 block: qHTS Assay for Inhibitors of Tyrosyl-DNA Phosphodiesterase (TDP1); 350,000 tested, 0.28% active; recombinant TDP1, AlphaScreen DNA substrate cleavage; Potency, µM (top dose mostly 130 µM), for inactives: top-dose activity change, negative = inhibition, usual class: inhibitors; Tyrosyl-DNA phosphodiesterase 1 (Homo sapiens), Q9NUW8; also: nearly all actives have a fitted effect of over 40% in size
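Recombinant human Tdp1 (E. coli-expressed, 1 nM final) preincubated with compounds 15 min at room temperature, then 5'-biotin/3'-phosphotyrosine-FITC DNA substrate (15 nM final) added for 5 min. AlphaScreen beads (10 ug/ml final) added 10 min; cleavage lowers signal.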
PLK1 PBD block: qHTS for Inhibitors of PLK1-PDB (polo-like kinase 1 - polo-box domain): Primary Screen; Plk1 PBD binding of FITC phosphopeptide, fluorescence polarization; Potency, µM, for the others: max response, negative = inhibition, actives largely listed as inhibitors; 360,000 tested, 2.8% active; AID 720504, 2013; also: series mostly up to about 57 µM; nearly all actives have a fitted effect of over 65% in size
VDR inh: Inhibitors of the vitamin D receptor (VDR): qHTS. VDR-SRC2-3 peptide fluorescence polarization, 2 h. Vitamin D3 receptor (Homo sapiens), P11473. AID 504847, 2011. 400,000 tested, 0.93% active. Potency, µM, inactives show max response, negative = inhibition, actives largely listed as inhibitors
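Fluorescence polarization assay measuring small-molecule disruption of VDR binding to the coregulator peptide SRC2-3. Compounds were pin-transferred (23 nl) into the reagent mix and incubated 2 h at room temperature before reading.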
DT40 TDP1 CPT: qHTS for Inhibitors of human tyrosyl-DNA phosphodiesterase 1 (TDP1): qHTS in cells in presence of CPT; 420,000 tested, 12% active; AID 686979, 2013; chicken DT40 Tdp1-/-;hTDP1 cells + 20 nM CPT, ATP luminescence, 48 h; Potency, µM (titrated, usually from 46.2 µM), inactives show at the highest dose activity change, negative = growth inhibition, most hits filed as inhibitors; also: nearly all actives have a fitted effect of over 55% in size
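Chicken DT40 Tdp1-/- cells stably complemented with human TDP1 were seeded at 400 cells/well in medium containing 20 nM camptothecin, exposed to pin-transferred compounds, and grown at 37 °C for at least 48 hr. Viability was read as ATP luminescence.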
KAT2A inh: qHTS Assay for Inhibitors of GCN5L2; 390,000 tested, 0.21% active; GCN5L2 HAT assay, ThioGlo1 CoA-SH fluorescence; Potency, µM (highest dose often 58.9 µM), without a hit: at the highest dose activity change, negative = inhibition, most hits filed as inhibitors; Histone acetyltransferase KAT2A (Homo sapiens), Q92830; AID 504327, 2011
Target sequence (Q92830 whole entry, looked up): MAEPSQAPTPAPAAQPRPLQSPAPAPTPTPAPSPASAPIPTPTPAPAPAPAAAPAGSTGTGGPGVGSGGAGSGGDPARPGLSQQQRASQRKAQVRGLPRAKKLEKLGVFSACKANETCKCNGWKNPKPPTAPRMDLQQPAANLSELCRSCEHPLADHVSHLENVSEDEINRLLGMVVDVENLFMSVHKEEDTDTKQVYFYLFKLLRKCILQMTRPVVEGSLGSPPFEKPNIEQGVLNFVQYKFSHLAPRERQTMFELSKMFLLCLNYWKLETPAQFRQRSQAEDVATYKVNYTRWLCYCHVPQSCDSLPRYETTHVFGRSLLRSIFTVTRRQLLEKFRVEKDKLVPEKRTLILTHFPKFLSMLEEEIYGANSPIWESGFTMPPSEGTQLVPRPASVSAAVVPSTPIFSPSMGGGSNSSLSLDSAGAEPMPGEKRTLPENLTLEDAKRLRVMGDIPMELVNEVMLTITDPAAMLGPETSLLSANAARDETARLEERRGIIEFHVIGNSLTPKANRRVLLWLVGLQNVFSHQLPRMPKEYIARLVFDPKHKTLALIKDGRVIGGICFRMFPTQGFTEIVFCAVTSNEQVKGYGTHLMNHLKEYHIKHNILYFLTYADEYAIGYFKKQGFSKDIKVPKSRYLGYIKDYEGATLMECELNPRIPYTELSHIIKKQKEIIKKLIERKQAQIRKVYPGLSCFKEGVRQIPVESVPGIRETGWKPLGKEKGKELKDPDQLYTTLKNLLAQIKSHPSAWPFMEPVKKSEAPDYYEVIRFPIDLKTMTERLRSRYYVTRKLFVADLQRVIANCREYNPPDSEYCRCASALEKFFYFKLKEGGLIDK
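Fluorescence readout, Ex340nm/Em540nm: ThioGlo1 (50uM final) reacts with free CoA thiol released as 20nM GCN5L2 acetylates H3(1-25) peptide (75uM) using acetyl-CoA (70uM). Compound and enzyme sat 15 min beforehand; 20 min room-temperature reaction.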
Active calls of the source: *; [ ] = another dose, or the depositor's remark. Calls follow the shape of the dose curve; as a rule, active = well fitted curve in the direction sought with a large enough effect; inconclusive = small, poorly fitted or top-dose-only effect, or another doubt; inactive = no such curve, though single readings can be large; an effect the other way counts as inactive or inconclusive. % is scaled to controls: 0 for no effect and ±100 for the full control effect; potency is read from the fitted curve at half-maximal effect.

Screening Cc1ccc(S(=O)(=O)Cc2ccccc2Cl)cc1 returned TDP1 cell noCPT 21µM*, TDP1 block -1%, PLK1 PBD block -5%, VDR inh -26%, DT40 TDP1 CPT inconclusive and KAT2A inh 17%.
For NC(=O)c1c(NC(=O)c2ccc([N+](=O)[O-])o2)sc2c1CCCC2 the results were TDP1 cell noCPT inconclusive, TDP1 block 10%[0.0935 µM], PLK1 PBD block -9%, VDR inh 1%, DT40 TDP1 CPT inconclusive and KAT2A inh -6%.
For CC1(C(=O)Nc2ccc3c(c2)OCCO3)CCN1Cc1ccc2ccccc2c1 (configuration not stated) the results were TDP1 cell noCPT -64%, PLK1 PBD block -2% and DT40 TDP1 CPT inconclusive.
For Cc1ccc(C(C)C)c(OCC(=O)Nc2ccccc2N2CCN(C)CC2)c1 the results were TDP1 cell noCPT 15µM*, TDP1 block -7%, PLK1 PBD block 3%, VDR inh 6%, DT40 TDP1 CPT inconclusive and KAT2A inh -5%.
O=C(Nc1ccccc1C(=O)OCc1cc(=O)n2c3c(sc2n1)CCCC3)c1cccc(Cl)c1 was read as TDP1 cell noCPT inconclusive, TDP1 block 1%, VDR inh 6%, DT40 TDP1 CPT inconclusive and KAT2A inh 27%.
Screening Fc1cccc(Cc2c(-c3ccco3)nc3c4ccccc4ccn23)c1 returned TDP1 cell noCPT 6.5µM*, PLK1 PBD block -11% and DT40 TDP1 CPT 6.5µM*.
Screening CN(C)CCCNCC(=O)NN(c1ccccc1)c1ccccc1 returned TDP1 cell noCPT 5%, PLK1 PBD block 6%, VDR inh 8%, DT40 TDP1 CPT -23% and KAT2A inh -8%.
For CCOc1ccc2[nH]cc(C(=O)NCc3ccc(F)cc3)c(=O)c2c1 the results were TDP1 cell noCPT inconclusive, PLK1 PBD block -15%, VDR inh 7%, DT40 TDP1 CPT inconclusive and KAT2A inh -13%.
`CCOc1ccc(N2C(=O)C3CCCN3C2=S)cc1` (configuration not stated) gave TDP1 cell noCPT -11%, TDP1 block 1%, PLK1 PBD block 21µM*, VDR inh -11%, DT40 TDP1 CPT -3% and KAT2A inh -4%.
For C[C@@H]1CN([C@H](C)CO)C(=O)CCCn2nncc2CO[C@H]1CN(C)Cc1cccc2c1OCCCO2 the results were TDP1 cell noCPT 8%, PLK1 PBD block -4% and DT40 TDP1 CPT -7%.
For CCCCCNC(=O)C(c1cc2ccccc2o1)n1c(=O)c(-c2ccco2)nc2ccccc21 (configuration not stated) the results were TDP1 cell noCPT 16µM*, PLK1 PBD block 7.5µM* and DT40 TDP1 CPT inconclusive.
For O=c1cc(-c2ccsc2)oc2cc(-c3ccc4c(c3)OCO4)ccc12 the results were TDP1 cell noCPT inconclusive, TDP1 block 7.1µM*, PLK1 PBD block -14%, VDR inh -8%, DT40 TDP1 CPT 18µM* and KAT2A inh 0%.
Screening O=C(Nc1ccc(Cl)c(Cl)c1)C1CC1 returned TDP1 cell noCPT inconclusive, VDR inh 4%, DT40 TDP1 CPT inconclusive and KAT2A inh -2%.
`COCCNC(=O)Cc1c(C)c2cc3c(cc2oc1=O)OC(C)(C)CC3` gave TDP1 cell noCPT inconclusive, PLK1 PBD block -6%, VDR inh -5%, DT40 TDP1 CPT inconclusive and KAT2A inh -18%.
Screening CC1CCc2ccccc2N1C(=O)c1cccs1 (configuration not stated) returned TDP1 cell noCPT inconclusive, TDP1 block 7%, PLK1 PBD block 21µM*, VDR inh inconclusive, DT40 TDP1 CPT inconclusive and KAT2A inh 2%.
CCC(=O)N1CCc2cc(S(=O)(=O)CCC(=O)Nc3cccc(C)n3)ccc21 was read as TDP1 cell noCPT 1%, TDP1 block 0%, PLK1 PBD block -17%, VDR inh -6%, DT40 TDP1 CPT 3% and KAT2A inh -8%.
Screening COC(=O)c1cccc(NC(=S)Nc2ccc(Cl)c(Cl)c2)c1 returned TDP1 cell noCPT 26µM*, TDP1 block 2%, PLK1 PBD block -20%, VDR inh 5%, DT40 TDP1 CPT -2% and KAT2A inh -1%.
For CCOC(=O)c1cnc2ccc(C(=O)OC)cc2c1Nc1ccc2c(c1)OCCO2 the results were TDP1 cell noCPT inconclusive, TDP1 block 8%, PLK1 PBD block -1%, VDR inh 6%, DT40 TDP1 CPT inconclusive and KAT2A inh -10%.
Screening CCCCNC(=O)C1(C)CCN1C(=O)c1ccccc1Br (configuration not stated) returned TDP1 cell noCPT -5%, PLK1 PBD block 0% and DT40 TDP1 CPT -1%.
`Cc1ccc(C)c(NC(=O)CN(C)C(=O)c2cc(C3CC3)nn2-c2ccccc2)c1` gave TDP1 cell noCPT inconclusive, TDP1 block 0%, PLK1 PBD block 2%, VDR inh -2%, DT40 TDP1 CPT 16µM* and KAT2A inh -1%.
`CC(C)(C)C(=O)OCOC(=O)C1N2C(=O)CC2S(=O)(=O)C1(C)C` (configuration not stated) gave TDP1 cell noCPT -2% and DT40 TDP1 CPT 5%.
`Cc1ccc(CNC(=O)C2CCCN(Cc3cnn(-c4ccccc4)c3-n3cccc3)C2)cc1` (configuration not stated) gave TDP1 cell noCPT 21µM*, TDP1 block 0%, PLK1 PBD block 1%, VDR inh 6%, DT40 TDP1 CPT 21µM* and KAT2A inh -9%.
Screening CCOC(=O)CSc1nc2sc3c(c2c(=O)n1Cc1ccccc1)CCC(C(C)(C)C)C3 (configuration not stated) returned TDP1 cell noCPT 5%, TDP1 block 2%[12.3 µM], VDR inh -5%, DT40 TDP1 CPT -10% and KAT2A inh -1%.
`COc1cccc(CN(C(=O)COc2ccccc2[N+](=O)[O-])C2CCS(=O)(=O)C2)c1` (configuration not stated) gave TDP1 cell noCPT inconclusive, TDP1 block 0%, PLK1 PBD block 24µM*, VDR inh -19%, DT40 TDP1 CPT inconclusive and KAT2A inh -2%.

Screening results deposited in PubChem BioAssay by National Center for Advancing Translational Sciences (NCATS).
